Compound activity deposited in PubChem by National Center for Advancing Translational Sciences (NCATS).
Only some compounds are listed: those with a hit (about 11% of all), similar ones and a draw of the others.
PNC assembly inh: High Content Assay for Compounds that inhibit the Assembly of the Perinucleolar Compartment | PC3M PTB-GFP, PNC prevalence imaging, 16 h; hits give low values | activity change (PNC), negative = inhibition, % at 10 µM | 140,000 compounds, 3.1% hits;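 active means readout at or below -70, meaning at least 70% loss of cells showing the perinucleolar compartment, a nuclear body marking cancer cells; inconclusive means readout between -30 and a set limit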;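 further: plate controls were DMSO wells for no effect and camptothecin positive control wells for full effect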
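PC3M cells stably expressing PTB-GFP, 750–1000 cells/well, treated 16 h at 37 °C with compound (23 nl of library stock), in duplicate. After paraformaldehyde fixation and Hoechst stain, imaged at 20x; PNC prevalence scored by image analysis.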
ALOX12 inhib: qHTS Assay for Inhibitors of 12-hLO (12-human lipoxygenase) | purified 12-hLO, xylenol orange hydroperoxide absorbance | Potency, µM (doses to about 57.1 µM), without a hit: top-dose activity change, negative = inhibition, usual class: inhibitors | 150,000 compounds, 0.12% hits | AID 1452, 2008; active means well fitted curve in the direction sought with a large enough effect; inconclusive means small, poorly fitted or top-dose-only effect, or another doubt; inactive means no such curve, though single readings can be large; an effect the other way counts as inactive or inconclusive; further: potency means the concentration at half of the fitted maximal effect; nearly all actives have a fitted effect of over 55% in size
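Lipoxygenase turnover measured by absorbance at 573 and 405 nm after Fe-XO development. Human 12hLO 150 nM, arachidonate 40 uM, pH 7.0 Hepes buffer with detergent; 15 min compound preincubation, 30 min reaction.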
IMPase Li cell: qHTS Assay for Identifying the Cell-Membrane Permeable IMPase Inhibitors: Potentiation with Lithium; Potency, µM (top dose mostly 59.4 µM), inactives show at the top dose activity, negative = IMPase inhibition, hits mostly inhibitors; 210,000 compounds, 0.35% hits; AID 1457, 2008; CHO-M1 cells, IP1 TR-FRET (IP-One), carbachol + lithium; active means well fitted curve in the direction sought with a large enough effect; inconclusive means small, poorly fitted or top-dose-only effect, or another doubt; inactive means no such curve, though single readings can be large; an effect the other way counts as inactive or inconclusive;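 further: IP1 builds up when IMPase is blocked and the TR-FRET signal falls; potency means the concentration at half of the fitted maximal effect; plate controls were basal vehicle for no effect and high inhibitor control for full effect; nearly all actives have a fitted effect of over 50% in size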
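CHO-M1, 2000 cells/well, 16–30 h culture; cpd + low Li+, 30 min 37C; lysis with d2-IP1/Eu-anti-IP1 Ab, 10 min RT; TR-FRET 665/620 ratio and 620 channel; AC50 via Hill.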
ALDH1A1 block: qHTS Assay for Inhibitors of Aldehyde Dehydrogenase 1 (ALDH1A1) | Aldehyde dehydrogenase 1A1 (Homo sapiens), P00352 | Purified ALDH1A1, NADH fluorescence, propionaldehyde substrate | Potency, µM (top dose mostly 75.3 µM), without a hit: at the top dose activity, negative = inhibition, most hits filed as inhibitors | 220,000 compounds, 7.3% hits | AID 1030, 2008;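 further: potency means the concentration at half of the fitted maximal effect; plate controls were no enzyme wells and a reference inhibitor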
HPGD block: qHTS Assay for Inhibitors of HPGD (15-Hydroxyprostaglandin Dehydrogenase) | 15-hydroxyprostaglandin dehydrogenase [NAD(+)] (Homo sapiens), P15428 | purified HPGD, NADH fluorescence kinetic, PGE2 substrate | Potency, µM, inactives show at the top dose activity change, negative = inhibition, usual class: inhibitors | 150,000 compounds, 4.3% hits | AID 894, 2007; further: potency means the concentration at half of the fitted maximal effect
Target sequence (P15428 whole entry, looked up): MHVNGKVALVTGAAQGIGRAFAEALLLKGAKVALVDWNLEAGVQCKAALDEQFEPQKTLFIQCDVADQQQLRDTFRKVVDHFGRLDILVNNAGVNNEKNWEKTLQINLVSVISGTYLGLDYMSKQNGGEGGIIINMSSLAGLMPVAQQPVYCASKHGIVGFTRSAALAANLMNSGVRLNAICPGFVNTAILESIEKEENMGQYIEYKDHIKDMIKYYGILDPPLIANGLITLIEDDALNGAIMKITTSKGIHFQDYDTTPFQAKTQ
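20 nM HPGD preincubated 15 min at room temperature with compound in 50 mM Tris-HCl pH 8, 0.01% Tween 20. Started with 1 mM NAD+ and 30 uM prostaglandin E2; NADH fluorescence (360/450 nm) read 5 times over 30-s intervals, last minus first.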
IMPase cell inh: qHTS Assay for Identifying the Cell-Membrane Permeable IMPase Inhibitors. Inositol monophosphatase 1 (Rattus norvegicus), P97697. CHO-M1 cells, IP1 accumulation, HTRF TR-FRET ratio. inhibition (IP1 accumulation), % at 46.1 µM. 120,000 tested, under 10 active; active means well fitted curve in the direction sought with a large enough effect in the signal ratio, not every such curve was filed as active; inconclusive means small, poorly fitted or top-dose-only effect, or a change in a side signal; inactive means no such curve, though single readings can be large or run the other way; the % refers to the signal ratio;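 further: cells stimulated with carbachol in lithium chloride buffer; plate controls were DMSO basal wells for no effect and reference inhibitor wells for full effect; higher means more IMPase inhibition seen as more IP1 and lower FRET ratio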
Target sequence (P97697 whole entry, looked up): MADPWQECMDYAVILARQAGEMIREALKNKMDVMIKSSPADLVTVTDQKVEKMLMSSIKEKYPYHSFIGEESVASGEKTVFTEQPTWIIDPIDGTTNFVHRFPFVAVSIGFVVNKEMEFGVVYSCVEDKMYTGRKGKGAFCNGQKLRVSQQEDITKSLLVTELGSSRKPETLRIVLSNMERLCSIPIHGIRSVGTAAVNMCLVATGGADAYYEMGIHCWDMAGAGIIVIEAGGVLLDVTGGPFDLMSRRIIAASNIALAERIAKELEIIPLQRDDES
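Carbachol-driven Gq signalling in CHO-M1 cells (2000/well) generates IP1. Compounds that block IMPase raise IP1 and so reduce the FRET signal from Eu-anti-IP1 and d2-IP1 after a 10 min room-temperature lysis.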
* hit, by the source's call; ? = inconclusive; / = not tested or not shown; [ ] = dose if it differs, or a comment. Unless noted, the call rests on the fitted dose curve; in most records, active means well fitted inhibition curve with a large enough effect (not every such curve was filed as active); inconclusive means small, poorly fitted or top-dose-only effect, or another doubt; inactive means no such curve, though single readings can be large or run the other way. Unless noted, on the % scale 0 is the no-effect control and ±100 the full control effect.

SMILES	PNC assembly inh	ALOX12 inhib	IMPase Li cell	ALDH1A1 block	HPGD block	IMPase cell inh
CCCCCCCCCCCCCCCCCCNC(=O)OCC(COP(=O)([O-])OCC[n+]1ccsc1)OC (centres undefined)	/	/	15%	5%	-13%	/
CCOc1ccc(NC(=O)C(c2ccccn2)N(C(=O)CCl)c2ccc(OCC)cc2)cc1 (centres undefined)	-18	-6%	7%	8.9µM*	-13%	12
Cn1cnnc1SCC(=O)c1cc2ccccc2o1	/	/	8%	?	/	/
CCCCn1c(SCC(=O)N2CCC(C)CC2)nc2ccsc2c1=O	-22	-10%	1%[38.3 µM]	11µM*	-15%	6
O=C(c1cc2cc(Br)cc(Br)c2oc1=O)N1CCCC1	-19	1%	-2%	?	28µM*	0[0.369 µM]
COC(=O)[C@@H]1O[C@@H](c2c(OC)c(OC)c(C)c(OC)c2OC)[C@H](C)[C@@H](O)[C@@H]1C	/	/	/	0%[13.5 µM]	/	/
CCc1nn2c(=O)c(S(=O)(=O)Nc3ccc(C)c(C)c3)c(C)nc2s1	/	/	/	/	/	3
CC1(C)CC(=O)c2sc(NC(=O)c3ccco3)nc2C1	16	-5%	-20%[38.3 µM]	22µM*	-9%	-4
O=C(Nc1cccnc1)c1ccc2nc(-c3ccccc3)c(-c3ccccc3)nc2c1	/	/	17%	18µM*	/	/
O=C(NC(=S)N1CCN(c2ccc([N+](=O)[O-])cc2)CC1)c1ccc(F)cc1	?	-6%	18%	7.1µM*	-26%	/
COc1ccc(C(=O)N2CCC3(CCCN(c4ccncc4)C3)CC2)cc1	/	7%	26%	12%	-15%	/
CC1(C)CC(=O)C=C(Nc2ccc(S(N)(=O)=O)cc2)C1	?	-1%	20%[38.3 µM]	?	-11%	7
O=C(c1ccco1)N(Cc1ccco1)c1ccc(O)cc1	-96*	-4%	3%[38.3 µM]	4%	-1%	2
COc1ccc(CCN(Cc2cc3ccc(C)cc3n3nnnc23)C(C)=O)cc1OC	/	/	-2%	-1%	/	/
O=C(c1ccccc1Cl)N1CCNCC1	22	-3%	?	3%	-9%	-2
O=C(Nc1sc2c(c1C(=O)O)CCCC2)c1cccs1	27	-2%	1%[38.3 µM]	-11%	25µM*	-5
CSc1oc(-c2ccccc2)nc1S(=O)(=O)c1ccc(F)cc1	48	-4%	3%[38.3 µM]	-5%	-12%	0
CCOc1ccc(/C=C/C(=O)c2cc(Br)ccc(=O)c2O)cc1	?	-17%	5%	?	?	/
Cc1ccc(S(=O)(=O)NC(C)CCc2ccccc2)cc1 (centres undefined)	21	-3%	-2%[38.3 µM]	25µM*	-6%	?
O=C(Cn1nnc(-c2ccccc2)n1)N/N=C/c1cccc([N+](=O)[O-])c1O	/	/	1%	9%	/	/
Nc1c(C(=O)NCC2CCCO2)sc2nc3c(c(-c4ccco4)c12)CC/C3=C\c1ccco1 (centres undefined)	?	-16%	2%	?	20µM*	/
CCN(CC)CCNC(C(=O)Nc1ccc([N+](=O)[O-])cc1Br)c1ccccc1 (centres undefined)	-104*	-3%	19%	-10%	-15%	/
Cc1cc2nc3c(=O)[nH]c(=O)nc-3n(C)c2cc1C=O	/	2%[0.00818 µM]	-13%	1%	-10%	/
O=C(NC(=S)NNC(=O)c1ccc(Cl)cc1Cl)c1cccnc1	?	-3%	-2%	24µM*	?	/
COc1ccc(OC)c(NC(=O)NC2(C(F)(F)F)Oc3ccccc3O2)c1	32	-11%	15%[38.3 µM]	7.1µM*	-6%	7
SMILES	PNC assembly inh	ALOX12 inhib	IMPase Li cell	ALDH1A1 block	HPGD block	IMPase cell inh
O=C(O)CCC/C=C\C[C@@H]1[C@@H](/C=C/[C@@H](O)COc2cccc(C(F)(F)F)c2)[C@H](O)C[C@@H]1O	/	-5%	2%	3%	-9%	/
CC1=C(Sc2nc3ccccc3[nH]2)C(=O)NC(C)(C)C1	5	2%	2%[38.3 µM]	2%	-4%	7
COc1ccc(-c2oc3ncn4nc(-c5ccccc5Br)nc4c3c2-c2ccc(OC)cc2)cc1	/	/	/	/	/	-12
OC1(c2cccnc2)CCN(Cc2nnnn2Cc2ccccc2)CC1	/	/	4%	16µM*	/	/
CCCC(NS(=O)(=O)c1ccc(C)cc1)C(=O)O (centres undefined)	4	10%	-9%[38.3 µM]	3%	1%	2
CC1CN(C(=O)CN2C(=O)c3ccccc3S2(=O)=O)CC(C)O1 (centres undefined)	?	3%	3%[38.3 µM]	4%	-3%	-3
O=C1CC(Nc2ccc(N3CCOCC3)cc2)C(=O)N1c1cccc(C(F)(F)F)c1 (centres undefined)	22	?	57%[38.3 µM]	8.9µM*	-27%	8
CSc1sc(C)cc1/C=N/O	39	-2%	-7%	-5%	16µM*	/
CCOC(=O)c1sc(N(Cc2ccccc2)C(=O)CSc2ncn[nH]2)nc1C	?	-2%	39%[38.3 µM]	4.5µM*	-26%	4
N#CC(C#N)=C(N)/C(C#N)=C/c1ccc(O)cc1	/	-4%	?	2.2µM*	?	-27
COc1ccc(-n2nnnc2S(=O)(=O)CC(=O)N2CCCCC2)cc1	-21	-7%	19%[38.3 µM]	6.3µM*	14µM*	18
COC(=O)c1sccc1N/N=C/c1cccc(OC)c1O	-116*	3%	-5%	3%	-22%	/
O=c1cc(-c2ccccc2Cl)oc2cc(O)cc(O)c12	-15	-6%	1%	?	18µM*	/
O=C(c1cc(C(F)(F)F)cc(C(F)(F)F)c1)N1CCC2(CC1)CCN(c1ccccc1)CC2	/	2%	-1%	0%	-5%	/
Cc1occc1-c1nnc(SCC(=O)NCc2ccco2)n1CC(C)C	1	-11%	-11%[38.3 µM]	?	-13%	1
CC(=O)c1cccc(NC(=O)Nc2ccc(C(=O)N3CCCC3)cc2)c1	-3	0%	11%[38.3 µM]	14µM*	1.1µM*	1
COC(=O)c1ccc(C(NC(=O)OCc2ccccc2)/C(=C/[C@@H](C)C(=O)NCc2ccccc2)c2cccnc2)cc1 (some centres undefined)	/	1%	2%	-2%	-16%	/
CC(=O)c1c(C)nc2ccc(Br)cc2c1-c1ccccc1	/	/	10%	?	/	/
COc1cccc(C(=O)N(Cc2ccco2)Cc2cc3cccc(C)c3[nH]c2=O)c1	?	-10%	/	14µM*	/	21
Cc1ccc(OCCn2c(=S)[nH]c3c(N)ncnc32)cc1	/	/	9%	7.9µM*	/	/
CC(C)=CCC/C(C)=C/CO/N=C1/C[C@@H](O)[C@@H](O)[C@@H]2[C@@H]3C(=O)N([C@@H](C)c4ccccc4)C(=O)[C@H]3CC[C@@H]12	/	/	/	-5%[13.5 µM]	/	/
COCCn1c(CNc2ccc(F)cc2)nnc1SCC(=O)Nc1ccc(OC)cc1OC	0	-5%	-15%[38.3 µM]	13µM*	-11%	-15
